The source of these data is PubChem BioAssay (NCI).

The nature of test [1]: NCI Yeast Anticancer Drug Screen. Data for the rad50 strain (AID 155).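 Further: 0% = growth of vehicle-only cultures of the same strain.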 The note with it: S. cerevisiae rad50 strain growth inhibition, active compounds read high. A digest of the protocol:
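Yeast carrying a defined DNA repair defect were exposed to test compounds, and growth was compared with vehicle-treated controls to give percent inhibition.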

Test [2] in a line: NCI Yeast Anticancer Drug Screen. Data for the mec2-1 strain (AID 157). The note with it: S. cerevisiae mec2-1 strain, active compounds read high. A digest of the protocol: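 Compounds were applied to mec2-1 yeast cells. Their growth was then compared with that of vehicle-treated cultures to give growth inhibition.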
The nature of test [3]: NCI Yeast Anticancer Drug Screen. Data for the sgs1 mgt1 strain (AID 161).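 Further: 0% = growth of cultures given vehicle only.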 Conditions: S. cerevisiae sgs1 mgt1 strain, active compounds read high. In outline:
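Percent growth inhibition was derived by comparing compound-exposed mutant yeast with vehicle-exposed cultures. The strain carries alterations in DNA damage repair.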

Test [4] is described as follows: NCI Yeast Anticancer Drug Screen. Data for the cln2 rad14 strain (AID 165).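 Further: 0% = growth equal to vehicle treated cultures.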 The note with it: S. cerevisiae cln2 rad14 strain, active compounds read high. A digest of the protocol: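 Strain: cln2 rad14 yeast, altered in cell cycle control and DNA damage repair. Read-out: growth inhibition vs vehicle.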
The nature of test [5]: NCI Yeast Anticancer Drug Screen. Data for the bub3 strain (AID 167). Conditions: S. cerevisiae bub3 mutant strain, active compounds read high. In outline: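 Compounds were applied to a genetically altered yeast strain carrying a cell-cycle control defect. Growth inhibition was scored against vehicle-treated controls.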
Test [6] is described as follows: NCI Yeast Anticancer Drug Screen. Data for the mlh1 rad18 strain (AID 175). Conditions: S. cerevisiae mlh1 rad18 strain growth inhibition, active compounds read high. In outline: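 A repair-deficient yeast strain is exposed to test compound, and growth is scored relative to vehicle-treated controls.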
Setting [7] is: at 5.0 µM (retest, dose inferred, filed as 0.5).
Where [8] appears, read: at 50.0 µM (retest, dose inferred, filed as 5.0).

The panel holds about 79,000 compounds, 15% with a hit somewhere; the sample as a whole holds those more often. A number with no mark means an inactive call. Activity calls are given as the source filed them. No stated cut-off is given here; in the data, active means growth inhibition above about 70%; inactive means the rest.

Regarding `CC(=O)c1ccc([As]=O)cc1` (configuration not stated), the growth inhibition in test [1] (setting [7]) was 16%; in test [1] (setting [8]), 100% (active); in test [1] (at 50.0 µM), 99.8% (active); in test [2] (setting [7]), 19%; in test [2] (setting [8]) it was 100% (active); in test [2] (at 50.0 µM), 99.8% (active). Besides, the growth inhibition in test [3] (setting [7]) was 13%; in test [3] (setting [8]), 99% (active); in test [3] (at 50.0 µM), 99.8% (active); in test [4] (setting [7]) it was -9%; in test [4] (setting [8]), 99% (active); in test [4] (at 50.0 µM), 99.4% (active). Moreover, the growth inhibition in test [5] (setting [7]) was -8%; in test [5] (setting [8]) it was 100% (active); in test [5] (at 50.0 µM) it was 99.5% (active); in test [6] (setting [7]), 14%; in test [6] (setting [8]), 100% (active); in test [6] (at 50.0 µM) it was 99.5% (active).
On to `[Cl][Hg][c]1ccc(Cl)s1`, for which the growth inhibition in test [1] (setting [7]) is 99% (active); in test [1] (setting [8]) it was 99% (active); in test [1] (at 50.0 µM), 99.2% (active); in test [2] (setting [7]), 100% (active); in test [2] (setting [8]), 99% (active); in test [2] (at 50.0 µM), 99.2% (active). Further, the growth inhibition in test [3] (setting [7]) is 100% (active); in test [3] (setting [8]) it was 100% (active); in test [3] (at 50.0 µM) it was 99% (active); in test [4] (setting [7]), 99% (active); in test [4] (setting [8]) it was 99% (active); in test [4] (at 50.0 µM), 99% (active). Moreover, the growth inhibition is 100% (active) in test [5] (setting [7]); 100% (active) in test [5] (setting [8]); 99.3% (active) in test [5] (at 50.0 µM); 99% (active) in test [6] (setting [7]); 99% (active) in test [6] (setting [8]); 98.6% (active) in test [6] (at 50.0 µM).
For the compound `C=NCC#N`, the growth inhibition is 8% in test [1] (setting [7]); 8% in test [1] (setting [8]); -12.9% in test [1] (at 50.0 µM); -1% in test [2] (setting [7]); 2% in test [2] (setting [8]); -1.3% in test [2] (at 50.0 µM). The growth inhibition in test [3] (setting [7]) is 4%; in test [3] (setting [8]) it was 8%; in test [3] (at 50.0 µM), 25%; in test [4] (setting [7]), 11%; in test [4] (setting [8]) it was 6%; in test [4] (at 50.0 µM), 67.3%. The growth inhibition in test [5] (setting [7]) is 4%; in test [5] (setting [8]), -2%; in test [5] (at 50.0 µM), 5.25%; in test [6] (setting [7]) it was 3%; in test [6] (setting [8]) it was 3%; in test [6] (at 50.0 µM) it was 26.9%.
In the case of `CC1=CC(=C2C=CC(=[N+](C)C)C=C2)C=C(C)S1`, the growth inhibition was 21% in test [1] (setting [7]); 72% (active) in test [1] (setting [8]); 55.6% in test [1] (at 50.0 µM); 10% in test [2] (setting [7]); 91% (active) in test [2] (setting [8]); 71.6% (active) in test [2] (at 50.0 µM). Besides, the growth inhibition in test [3] (setting [7]) is 9%; in test [3] (setting [8]) it was 94% (active); in test [3] (at 50.0 µM), 87.3% (active); in test [4] (setting [7]), 7%; in test [4] (setting [8]), 82% (active); in test [4] (at 50.0 µM), 77.7% (active). In addition, the growth inhibition is -2% in test [5] (setting [7]); 96% (active) in test [5] (setting [8]); 87.7% (active) in test [5] (at 50.0 µM); 11% in test [6] (setting [7]); 90% (active) in test [6] (setting [8]); 87% (active) in test [6] (at 50.0 µM).
Consider `CC1CCC2(OC1)OC1C(O)C3C4CCC5CC(OC6OC(CO)C(OC7OC(CO)C(O)C(OC8OCC(O)C(O)C8O)C7OC7OC(CO)C(O)C(OC8OC(CO)C(O)C(O)C8O)C7O)C(O)C6O)C(O)CC5(C)C4CCC3(C)C1C2C` (configuration not stated), for which the growth inhibition in test [1] (setting [7]) is 95% (active); in test [1] (setting [8]) it was 99% (active); in test [1] (at 50.0 µM), 93.2% (active); in test [2] (setting [7]), 97% (active); in test [2] (setting [8]), 99% (active); in test [2] (at 50.0 µM), 94% (active). The growth inhibition in test [3] (setting [7]) was 93% (active); in test [3] (setting [8]), 99% (active); in test [3] (at 50.0 µM), 93.8% (active); in test [4] (setting [7]) it was 72% (active); in test [4] (setting [8]) it was 99% (active); in test [4] (at 50.0 µM), 92.3% (active). Further, the growth inhibition was 97% (active) in test [5] (setting [7]); 99% (active) in test [5] (setting [8]); 93.2% (active) in test [5] (at 50.0 µM); 96% (active) in test [6] (setting [7]); 98% (active) in test [6] (setting [8]); 88% (active) in test [6] (at 50.0 µM).
On to `CCNC(=O)OOC(C)(C)C`, for which the growth inhibition in test [1] (setting [7]) was 16%; in test [1] (setting [8]) it was 93% (active); in test [1] (at 50.0 µM), 74.7% (active); in test [2] (setting [7]) it was 6%; in test [2] (setting [8]), 83% (active); in test [2] (at 50.0 µM) it was 19.7%. Also, the growth inhibition in test [3] (setting [7]) is 4%; in test [3] (setting [8]) it was 94% (active); in test [3] (at 50.0 µM), -5.55%; in test [4] (setting [7]), -2%; in test [4] (setting [8]) it was 77% (active); in test [4] (at 50.0 µM) it was -17.8%. For the same compound, the growth inhibition in test [5] (setting [7]) is -2%; in test [5] (setting [8]), 72% (active); in test [5] (at 50.0 µM) it was 1.45%; in test [6] (setting [7]), 19%; in test [6] (setting [8]) it was 96% (active); in test [6] (at 50.0 µM), 21.7%.
`C1CCNCC1.O=C([CH-]C(=O)C(F)(F)F)c1ccc2c(c1)C(=O)c1ccccc1-2.O=C([CH-]C(=O)C(F)(F)F)c1ccc2c(c1)C(=O)c1ccccc1-2.O=C([CH-]C(=O)C(F)(F)F)c1ccc2c(c1)C(=O)c1ccccc1-2.O=C([CH-]C(=O)C(F)(F)F)c1ccc2c(c1)C(=O)c1ccccc1-2.[Eu+3]`: the growth inhibition is 54% in test [1] (setting [7]); 79% (active) in test [1] (setting [8]); 70.3% (active) in test [1] (at 50.0 µM); 42% in test [2] (setting [7]); 64% in test [2] (setting [8]); 20.2% in test [2] (at 50.0 µM). Further, the growth inhibition in test [3] (setting [7]) was 15%; in test [3] (setting [8]), 58%; in test [3] (at 50.0 µM), 52.2%; in test [4] (setting [7]) it was 54%; in test [4] (setting [8]) it was 77% (active); in test [4] (at 50.0 µM) it was 61.5%. The growth inhibition in test [5] (setting [7]) is 34%; in test [5] (setting [8]), 71% (active); in test [5] (at 50.0 µM), 52.2%; in test [6] (setting [7]), 40%; in test [6] (setting [8]) it was 69%; in test [6] (at 50.0 µM) it was 49.1%.
For the compound `O=[N+]([O-])c1ccc(SP(=S)(c2ccccc2)c2ccccc2)c([N+](=O)[O-])c1`, the growth inhibition in test [1] (setting [7]) is 7%; in test [1] (setting [8]), 97% (active); in test [1] (at 50.0 µM), 67.3%; in test [2] (setting [7]) it was 17%; in test [2] (setting [8]), 98% (active); in test [2] (at 50.0 µM), 48.3%. Moreover, the growth inhibition in test [3] (setting [7]) is 30%; in test [3] (setting [8]), 98% (active); in test [3] (at 50.0 µM), 88.6% (active); in test [4] (setting [7]), 5%; in test [4] (setting [8]), 96% (active); in test [4] (at 50.0 µM) it was 83.2% (active). Moreover, the growth inhibition in test [5] (setting [7]) is 9%; in test [5] (setting [8]), 98% (active); in test [5] (at 50.0 µM), 48%; in test [6] (setting [7]), 28%; in test [6] (setting [8]), 99% (active); in test [6] (at 50.0 µM) it was 70.5% (active).
In the case of `COC(=O)C1ON(c2ccccc2)C2c3ccccc3-c3ccccc3C12` (configuration not stated), the growth inhibition was 31% in test [1] (setting [7]); 63% in test [1] (setting [8]); 58.2% in test [1] (at 50.0 µM); 27% in test [2] (setting [7]); 62% in test [2] (setting [8]); 18.9% in test [2] (at 50.0 µM). In addition, the growth inhibition was 45% in test [3] (setting [7]); 76% (active) in test [3] (setting [8]); 61.3% in test [3] (at 50.0 µM); 14% in test [4] (setting [7]); 67% in test [4] (setting [8]); 50% in test [4] (at 50.0 µM). In addition, the growth inhibition was 33% in test [5] (setting [7]); 86% (active) in test [5] (setting [8]); 67.2% in test [5] (at 50.0 µM); 42% in test [6] (setting [7]); 68% in test [6] (setting [8]); 75% (active) in test [6] (at 50.0 µM).
